{"source": "PubChem BioAssay (NCATS)", "note": "Inconclusive results are not listed. A call without a number means that no potency is given here. Activity calls are given as the source filed them. The call rests on the fitted dose curve; in most records, active means well fitted cell-killing curve with a large enough effect; inconclusive means small, poorly fitted or top-dose-only effect, or effect the other way; inactive means flat fitted curve, though single readings scatter.", "data": [{"tested_on": "JEG-3", "assay": "Primary qHTS to identify gynecologic anti-cancer compounds using libraries of approved drugs and bioactive compounds (AID 1345084); further: nearly all actives have a fitted effect of over 55% in size", "conditions": "Gynecologic cancer cell panel viability, ATPlite luminescence, 48 h; series mostly up to 57.5 µM", "method_in_brief": "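Five-point cytotoxicity, 48 h drug exposure at 37 C, 5% CO2, on cells seeded 16 h beforehand. ATP content read by ATPlite luminescence.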", "values": [{"smiles": "CC(C)CC(=O)OC[C@@]1(O)C[C@@]23CC[C@H]4[C@@](C)(CCC[C@@]4(C)C(=O)O)[C@@H]2CC[C@@H]1C3", "Potency": "inactive"}, {"smiles": "C=C[C@H]1[C@H](O[C@@H]2O[C@H](CO)[C@@H](O)[C@H](O)[C@H]2O)OC=C(C(=O)OC)[C@H]1CC=O", "Potency": "inactive"}, {"smiles": "C=C1C(=O)OC2CC(COC(=O)C(C)C)=C(C(C)CCCOC(C)=O)[C@@H](OC(C)=O)C12", "note": "(some centres not stated)", "Potency": "inactive"}, {"smiles": "CC1=C2C(=O)C=C(CO[C@@H]3O[C@H](CO)[C@@H](O)[C@H](O)[C@H]3O)[C@@H]2[C@H]2OC(=O)[C@H](C)[C@@H]2[C@@H](O)C1", "Potency": "inactive"}, {"smiles": "C=C1C(=O)O[C@@H]2CC(C)=C([C@@H](C)CCCOC(C)=O)[C@@H](O)[C@H]12", "Potency": "inactive"}, {"smiles": "CC1=COC(OC2OC(CO)C(O)C(O)C2O)C2C(CO)CC(OC(=O)/C=C/c3ccc(O)cc3)C12", "note": "(configuration not stated)", "Potency": "inactive"}, {"smiles": "COc1cccc(OC)c1-c1ccc(C[C@H](NC(=O)c2c(Cl)cccc2Cl)C(=O)O)cc1", "Potency": "inactive"}, {"smiles": "C/C=C/C(=O)OC1/C=C/C(O)C(OC(C)=O)CCC(=O)OC1C", "note": "(configuration not stated)", "Potency": "inactive"}, {"smiles": "CC1(C)[C@H]2C[C@H](C/C=C\\CCCC(=O)O)[C@@H](NC(=O)c3csc4ccc(O)cc34)[C@@H]1C2", "Potency": "inactive"}, {"smiles": "CC(=O)/C=C/C1C(C)CC(O[C@@H]2O[C@H](CO)[C@@H](O)[C@H](O)[C@H]2O)CC1(C)C", "note": "(some centres not stated)", "Potency": "inactive"}, {"smiles": "COC(=O)c1ccccc1O[C@@H]1O[C@H](CO[C@@H]2OC[C@@H](O)[C@H](O)[C@H]2O)[C@@H](O)[C@H](O)[C@H]1O", "Potency": "inactive"}, {"smiles": "NC(Cc1c[nH]c2ccc(O)cc12)C(=O)O", "note": "(configuration not stated)", "Potency": "inactive"}]}]}
